Assay results taken from PubChem BioAssay (NCATS).
Results filed as inconclusive are left out. Entries that show only a call come without a potency. Activity calls are given as the source filed them. Calls follow the shape of the dose curve; as a rule, active = well fitted inhibition curve with a large enough effect; inconclusive = small, poorly fitted or top-dose-only effect; inactive = flat fitted curve, though single readings scatter.

System: CP305
Assay: qHTS profiling for inhibitors of Plasmodium falciparum proliferation (AID 504749); also: nearly all actives have a fitted effect of over 60% in size
Conditions: P. falciparum in erythrocytes, SYBR Green DNA, 72 h; series mostly up to 12.8 µM
Procedure, shortened: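 Quantitative HTS: compounds pinned into medium, infected erythrocytes added (0.3% parasitemia, 2.5% hematocrit), 72 h culture at 37 C under 5% CO2. Saponin/Triton lysis with SYBR Green I, overnight RT, then fluorescence read.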
Potency is read from the fitted curve at half-maximal effect.

Row | Structure (SMILES) | Potency
1 | CC(C)=CCC[C@](C)(O)C1CC=C(C)CC1 (stereo not given in full) | inactive
2 | C[C@]1(c2ccccc2)OC(C(=O)O)=CC1=O | inactive
3 | CC(=O)N[C@H](CC(C)C)C(=O)O | inactive
4 | COc1ccc2cc(C(C)CO)ccc2c1 (stereo not given) | inactive
5 | COC1C=CO[C@@]2(C)Oc3c(C)c(O)c4c(O)c(c(C=NN5CCN(C)CC5)c(O)c4c3C2=O)NC(=O)/C(C)=C\C=CC(C)C(O)[C@@H](C)C(O)C(C)[C@H](OC(C)=O)C1C (stereo not given in full) | 3.79 µM (active)
6 | CC1CCC(C(C)C)C(=O)C1 (stereo not given) | inactive
7 | CNC1CC(N)[C@H](O)[C@@H](O[C@@H]2OC(CO)C3OC4(OC(C(N)CO)C(O)C(O)C4O)O[C@@H]3[C@H]2O)C1O (stereo not given in full) | inactive
8 | CCCC(=O)O[C@]1(C(=O)CO)CCC2[C@@H]3CCC4=CC(=O)CC[C@]4(C)C3C(O)C[C@]21C (stereo not given in full) | inactive
9 | CC(=O)[C@]1(O)CCC2C3C=C(Cl)C4=CC(=O)C5CC5[C@@]4(C)C3CC[C@]21C (stereo not given in full) | inactive
10 | CC(=O)N[C@@H]1C(O)OC(CO)C(O)C1O (stereo not given in full) | inactive
11 | C/C1=C2N=C(/C=C3N=C(/C(C)=C4\[N-]C(C)(C5N=C1C(C)(CCC(=O)NCC(C)OP(=O)([O-])O[C@H]1C(O)C(n6cnc7cc(C)c(C)cc76)O[C@@H]1CO)C5CC(N)=O)C(C)(CC(N)=O)C4CCC(N)=O)C(C)(CC(N)=O)C\3CCC(N)=O)C(C)(C)C/2CCC(N)=O.[CH2-]C1OC(n2cnc3c(N)ncnc32)C(O)C1O.[Co] (stereo not given in full) | inactive
12 | O=C1OC(CO)C(O)C(O)C1O (stereo not given) | inactive
13 | CNC1C(OC2C(O[C@@H]3C(O)C(O)[C@@H](N=C(N)N)C(O)C3N=C(N)N)OC(C)[C@@]2(O)CO)OC(CO)C(O)C1O (stereo not given in full) | inactive
14 | COc1cc(C2c3cc4c(cc3C(O[C@@H]3OC5COC(c6cccs6)OC5C(O)C3O)C3COC(=O)C23)OCO4)cc(OC)c1O (stereo not given in full) | 1.69 µM (active)
15 | Nc1nc2ncc(CNc3ccc(C(=O)NC(CCC(=O)O)C(=O)O)cc3)nc2c(=O)[nH]1 (stereo not given) | inactive
